Molecules are shown by their SMILES. About 740 (0.15%) of roughly 480,000 compounds were called active. For the sample, actives were picked, then their nearest neighbours and some compounds at random. A number with no mark means an inactive call. No stated cut-off is given here; in the data, active means activity change below about -30%; inconclusive means mostly about -25% to -30%; inactive means weaker than that.

For the test, the target named is L-lactate dehydrogenase A chain (Homo sapiens) (UniProt P00338). Nature of the test: qHTS assay for inhibitors of human lactate dehydrogenase.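 Further: values are at about 110 or 230 µM; plate controls were DMSO wells for no effect and wells without enzyme for full effect.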 To be noted: purified LDHA, NADH/diaphorase-resazurin fluorescence; active compounds read low. The source says: LDH is a key glycolytic enzyme that catalyzes the final step in the glycolytic pathway, reducing pyruvate to lactate and regenerating NAD+ equivalents necessary for continued glycolysis. LDHA has been linked to the carcinogenesis and malignancy in numerous forms of cancers and many other diseases. Consequently, both pharma and academia have invested in significant research efforts to identify small molecule therapeutics. Such attempts have been stalled or abandoned due to limited success in discovering potent and drug-like inhibitors that can be utilized to validate LDHA in vivo as a drug target, a necessary step toward advancing such a molecule towards the clinic Towards this goal we designed and performed a quantitative high-throughput screening (qHTS) campaign to discover novel compounds that are potent inhibitors of LDHA enzyme activity and cancer cell line growth.
The assay was optimized to 1536-well plates. Briefly, 3 µL of human lactate dehydrogenase 5 (#A38558H, Meridian Life Science, Inc., Memphis, TN) in LDH assay buffer (200 mM Tris HCl pH 7.4, 100 microM EDTA and 0.01% Tween-20) was added to a black solid bottom 1536-well assay plate (Greiner Bio-One) using a BioRAPTR FRD dispenser (Beckman Coulter, Brea, CA). A 1536-well pintool dispenser outfitted with 20 nL pins (Wako Automation, San Diego, CA) was used to transfer 23 nL of DMSO-solubilized compound (both library and vehicle controls) to each 1536-well assay plate. Following compound transfer, 1 µL of substrate solution containing NADH and sodium pyruvate (Sigma-Aldrich, St. Louis, MO) in LDH assay buffer was dispensed via BioRAPTR FRD to initiate the reaction. Final concentrations in the 4 microL reaction volume were 2 nM LDHA enzyme, 0.06 mM NADH and 0.2 mM sodium pyruvate. Following a 5 minute incubation period at room temperature, 1 µL of detection reagent (C. kluyveri diaphorase (Sigma-Aldrich) and resazurin sodium salt (Sigma-Aldrich) in LDH assay buffer) was added to a total volume of 5 µL. Final concentrations of detection reagents were 0.133 mg/mL diaphorase and 37 µM resazurin. Plates were immediately transferred to a ViewLux microplate imager (PerkinElmer, Waltham, MA), and any resulting resorufin fluorescence was measured (ex540, em590 nm) at 0 and 20 minutes. Fluorescence was normalized using enzyme-free and DMSO-treated control wells on each plate.
On to `Cc1ccc(NC(=O)CN(C)C(=O)c2nc(-c3ccccc3)oc2C)cc1`, for which the activity change was -4.78%.

Consider `Cn1c(SCC(=O)Nc2cccc(F)c2)nc2c(=O)[nH]cnc21`, for which the activity change was 11%.

As for `CC(=O)Nc1ccc(S(=O)(=O)NC2(C(F)(F)F)C(=O)Nc3c2c(=O)[nH]c(=O)n3Cc2ccccc2)cc1` (stereo not given), the activity change was -3.74%.

For the compound `O=C(O)c1c(Br)c(Br)c(Br)c(Br)c1C1c2ccc(O)cc2Oc2cc(O)ccc21`, the activity change is -47.5% (active).

Turning to `O=C(C(c1ccccc1)N1CCN(S(=O)(=O)c2cccs2)CC1)N1CCCCC1` (stereo not given), the activity change was 1.33%.

`O=C1CCCC2=C1C(c1ccc(C(=O)O)cc1)c1c([nH]n(-c3ccccc3)c1=O)N2` (stereo not given): the activity change is 14.2%.

`O=C(O)Cc1ccc(F)c2ccccc12`: the activity change was 2.09%.

In the case of `COc1cccc(-c2c(NC(=O)c3ccc(Cl)cc3)oc3ccccc3c2=O)c1`, the activity change is -5.8%.

With `O=C(CSc1ccccc1F)c1ccc2c(c1)-c1ccccc1C2`, the activity change was 10.6%.

As to `O=C(Nc1ccc2c(c1)OCCCO2)c1ccccc1OCc1ccc(F)cc1`, the activity change was 7.94%.

With `O=C(N/N=C/c1ccccc1OCCOc1ccc([N+](=O)[O-])cc1)Nc1ccccc1`, the activity change was -7.59%.

On to `O=C(O)C(Br)Cc1ccc(Cl)cc1Cl` (stereo not given), for which the activity change was 27.6%.

In the case of `O=C(O)COCCOCC(=O)O`, the activity change was -30% (active).

In the case of `CCCn1c(SC(C)C(=O)c2ccc(Cl)cc2)n[nH]c1=O` (stereo not given), the activity change is 1.73%.

Turning to `CN(Cc1ccc(OC(F)F)cc1)C(=O)c1nn(Cc2ccccc2)c(=O)c2ccccc12`, the activity change was 13.3%.

As for `CC1CCC(C(C)C)C(NC(=O)c2ccccc2)C1` (stereo not given), the activity change is 0.148%.

Regarding `O=C(CSc1nnnn1C1CCCC1)N1CCCC1c1ccc2c(c1)OCCCO2` (stereo not given), the activity change was -4.78%.

Turning to `CSc1nnc([C@H](CC(C)C)NC(=O)OC(C)(C)C)o1`, the activity change was -6.07%.

For the compound `CCC(CC)(Cc1nc2ccccc2s1)C(=O)Nc1ccc(N2CCOCC2)cc1`, the activity change was 5.36%.

With `CSc1ccc(Cl)c(C(=O)OCC(=O)N2CCNC2=O)c1`, the activity change was -5.09%.

Turning to `COc1ccccc1CCNC(=O)CSc1ccc(-c2ccccn2)nn1`, the activity change was 8.88%.

Take `CCc1nc(C#N)c(NCC(c2cccs2)N2CCOCC2)o1` (stereo not given): the activity change is 4.58%.

As for `O=C(NC1(C(F)(F)F)C(=O)Nc2c1c(=O)[nH]c(=O)n2Cc1ccco1)c1ccco1` (stereo not given), the activity change is -33.9% (active).

In the case of `CCCCCn1c(SCc2ccc(C)cc2)nc2c1c(=O)[nH]c(=O)n2C`, the activity change was -21.4%.

In the case of `O=C(OCc1ncc(-c2ccccc2)o1)c1c(F)cccc1Cl`, the activity change is -4%.

For the compound `Cc1cccc(/C=C/C(=O)c2cccs2)c1`, the activity change is 7.28%.

In the case of `COc1cccc(/C=N/NC(=O)c2[nH]nc3c2CCc2ccccc2-3)c1O`, the activity change was -78.6% (active).

With `Cn1ccnc1Sc1nc2c(c(=O)n(C)c(=O)n2C)n1Cc1ccc(F)cc1`, the activity change is 1.87%.

As to `NS(=O)(=O)c1ccc(N2C(=O)C3C4CC(C(Br)C4Br)C3C2=O)cc1` (stereo not given), the activity change was -58.8% (active).

As to `CCc1nn2c(=O)cc(CN(CC)Cc3ccc(OCc4ccccc4)cc3)nc2s1`, the activity change was -24.3%.

`CC(N)c1cccc([N+](=O)[O-])c1` (stereo not given): the activity change is 8.12%.

In the case of `O=C(NCc1ccco1)NNc1nc2c(-c3ccccc3)nnn2c2ccccc12`, the activity change is 0.688%.

For the compound `CC(Sc1nc2cc(S(=O)(=O)N3CCCCC3)ccc2o1)C(=O)Nc1cccc(Cl)c1` (stereo not given), the activity change is 6.97%.

In the case of `O=C1C2C3C=CC(C3)C2C(=O)N1c1ccc(S(=O)(=O)Nc2nccs2)cc1` (stereo not given), the activity change was -9.54%.

For the compound `CC(NC(=O)c1nccnc1N)c1ccco1` (stereo not given), the activity change was -5.25%.

In the case of `CC(C)(C)C(=O)N1CCC(C(=O)N2CCC(c3nc4ccccc4o3)CC2)CC1`, the activity change is 0.769%.

As for `CCOC(=O)C(NC(=O)c1ccccc1)C(F)(F)F` (stereo not given), the activity change was -5.84%.

On to `CCCCn1c(=O)[nH]c(=O)c2c1nc(COC(=O)C1(C#N)CCCC1)n2C`, for which the activity change was -5.02%.

Turning to `COc1ccc(-c2csc(-c3cc4c([nH]c3=O)CC(c3ccco3)CC4=O)n2)cc1F` (stereo not given), the activity change is 6.35%.

As to `Cc1cc(CNC(=O)NCc2coc(-c3cccs3)n2)ccc1F`, the activity change was -5.62%.

`COc1ccc(OC)c(C2C(C#N)=C(N)Oc3cc(O)ccc32)c1` (stereo not given): the activity change is 6.17%.

Consider `CN1CCN(CCCCOc2ccccc2-c2ccccc2)CC1`, for which the activity change was -36.2% (active).

Regarding `Cc1ccccc1CC(=O)Nc1ccc(N2CCOCC2)c(Cl)c1`, the activity change is -4.8%.

Consider `CCn1c(SCc2ccc(F)cc2Cl)nnc1-c1ccccn1`, for which the activity change is -9.31%.

In the case of `CC(C)CC(=O)Nc1ccc(N2CCCC2)cc1`, the activity change was 39.8%.

As to `Cc1nc2nc(CN)nn2c(C)c1CCC(=O)NC1CCCCC1`, the activity change was 10.1%.

For `Cc1cc(C)n2ncc(-c3noc(C(=O)NC4CCCC4)n3)c2n1`, the activity change was -0.0013%.

As to `O=C(Cc1ccsc1)NCCc1ccccc1`, the activity change is -0.295%.

As to `O=C(CN1CCN(CC(=O)c2c[nH]c3ccccc23)CC1)NC1CC1`, the activity change is 0.902%.

For `CCN(CC(=O)Nc1ccc(S(=O)(=O)N2CCCC2)cc1)CC(=O)Nc1cccc(OC)c1`, the activity change is -38.2% (active).

`Cc1nc2cc(NC(=O)COc3ccccc3C(C)(C)C)ccc2o1`: the activity change is 3.35%.

In the case of `Cc1ccc(NC(=O)C(Sc2nnnn2C2CCCC2)c2ccccc2)cc1` (stereo not given), the activity change was 11.6%.

For `O=[N+]([O-])c1cc(S(=O)(=O)Nc2cccc(Cl)c2)ccc1N=Nc1c(O)[nH]c2ccccc12`, the activity change is -42.1% (active).

Take `Cc1ccc(OCC(=O)OCc2cc(=O)n3nc(C4CC4)sc3n2)cc1`: the activity change was -4.61%.

Regarding `CCCNc1c(NS(=O)(=O)c2ccc(F)c(F)c2)c(=O)oc2ccccc12`, the activity change was 0.151%.

In the case of `Cc1ccc(NC(=O)C2=Cc3sc4c(c3CS2)CCCC4)c(C)c1`, the activity change is 4.96%.

On to `FC(F)(F)c1ccc(Cl)c(N/N=C/c2c(Cl)cccc2Cl)c1`, for which the activity change was -0.292%.

With `CN(C(=O)c1cnc(N2CCOCC2)c2ccccc12)C1CCCCC1`, the activity change is 3.81%.

`Cc1cc(N2CCC(C)CC2)n2nc(-c3ccccc3)nc2n1`: the activity change was 7.05%.

Regarding `Cn1c(=O)n(C)c2cc(SCc3ccco3)c(NC(=O)c3ccc(C(C)(C)C)cc3)cc21`, the activity change was -5.57%.

The record behind these values is PubChem BioAssay AID1347041 (National Center for Advancing Translational Sciences (NCATS), 2019).
